# About 410 targets per protein were measured; listed, in parts, are those with the strongest signals and a random draw of the rest.
# B1: F17-L (Escherichia coli) (protein)
# chain: GPDDYVPSQIAVNTSTLPGVVIGPADAHTYPRVIGELAGTSNQYVFNGGAIALMRGKFTPALPKIGSITYTFHQGNSRDSSDFDIYDIGVSGLGIIIGMAGYWPATPLVPINSSGIYIDPVGANTNPNTYNGATASFGARLFVAFVATGRLPNGYITIPTRQLGTILLEAKRTSLNNKGLTAPVMLNGGRIQVQSQTHHHHHH
# Tests used:
# Experiment in all cases: glycan array binding signal (z-score within array); higher = stronger binding
# Conditions in all cases: glycan notation: IUPAC condensed, linker removed
# [1] = molecular target: Fuc(a1-2)Gal(b1-3)GalNAc(b1-3)Gal
# Procedure, shortened: (§1)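 The binding signal is a Z-score computed within each array. Data were drawn from 3228 arrays in the Consortium for Functional Glycomics database, restricted to those with a known protein sequence. Scores were averaged over arrays of the same protein sequence at different concentrations or buffers, and over linkers, and negative values can be taken as non-binding.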
# [2] = molecular target: Fuc(a1-2)Gal(b1-3)GlcNAc(b1-3)Gal(b1-4)Glc
# Procedure, shortened: as §1
# [3] = molecular target: Fuc(a1-2)Gal(b1-4)[Fuc(a1-3)]GlcNAc(b1-3)[Neu5Ac(a2-6)Gal(b1-4)GlcNAc(b1-6)]Gal(b1-4)Glc
# Procedure, shortened: as §1
# [4] = molecular target: Fuc(a1-2)[Gal(a1-3)]Gal(b1-4)GlcNAc(b1-2)Man
# Procedure, shortened: as §1
# [5] = molecular target: Fuc(a1-2)[GalNAc(a1-3)]Gal(b1-3)GalNAc(b1-3)Gal(a1-4)Gal(b1-4)Glc
# Procedure, shortened: as §1
# [6] = molecular target: Fuc(a1-2)[GalNAc(a1-3)]Gal(b1-3)GlcNAc(b1-2)Man(a1-3)[Fuc(a1-2)[GalNAc(a1-3)]Gal(b1-3)GlcNAc(b1-2)Man(a1-6)]Man(b1-4)GlcNAc(b1-4)GlcNAc
# Procedure, shortened: as §1
# [7] = molecular target: Fuc(a1-3)[Gal(b1-4)]GlcNAc(b1-2)Man(a1-3)[Fuc(a1-3)[Gal(b1-4)]GlcNAc(b1-2)Man(a1-6)]Man(b1-4)GlcNAc(b1-4)GlcNAc
# Procedure, shortened: as §1
# [8] = molecular target: Gal(a1-3)Gal(b1-3)GlcNAc(b1-3)GalNAc
# Procedure, shortened: as §1
# [9] = molecular target: Gal(a1-3)Gal(b1-3)[Fuc(a1-4)]GlcNAc(b1-2)Man(a1-3)[Gal(a1-3)Gal(b1-3)[Fuc(a1-4)]GlcNAc(b1-2)Man(a1-6)]Man(b1-4)GlcNAc(b1-4)GlcNAc
# Procedure, shortened: as §1
# Gal(a1-3)GalNAc = molecular target: Gal(a1-3)GalNAc
# Procedure, shortened: as §1
# Gal(a1-4)Gal(b1-4)GlcNAc = molecular target: Gal(a1-4)Gal(b1-4)GlcNAc
# Procedure, shortened: as §1
# [10] = molecular target: Gal(a1-4)Gal(b1-4)GlcNAc(b1-2)Man(a1-3)[Gal(a1-4)Gal(b1-4)GlcNAc(b1-2)Man(a1-6)]Man(b1-4)GlcNAc(b1-4)GlcNAc
# Procedure, shortened: as §1
# [11] = molecular target: Gal(a1-4)Gal(b1-4)GlcNAc(b1-3)Gal(b1-4)Glc
# Procedure, shortened: as §1
# Gal(b1-2)Gal = molecular target: Gal(b1-2)Gal
# Procedure, shortened: as §1
# [12] = molecular target: Gal(b1-3)GlcNAc(b1-3)Gal(b1-4)Glc
# Procedure, shortened: as §1
# [13] = molecular target: Gal(b1-3)[Fuc(a1-4)]GlcNAc(b1-2)Man(a1-3)[Gal(b1-3)[Fuc(a1-4)]GlcNAc(b1-2)Man(a1-6)]Man(b1-4)GlcNAc(b1-4)[Fuc(a1-6)]GlcNAc
# Procedure, shortened: as §1
# Gal(b1-4)Glc = molecular target: Gal(b1-4)Glc
# Procedure, shortened: as §1
# [14] = molecular target: Gal(b1-4)GlcNAc(b1-2)[Gal(b1-4)GlcNAc(b1-4)]Man(a1-3)[Gal(b1-4)GlcNAc(b1-2)Man(a1-6)]Man(b1-4)GlcNAc(b1-4)GlcNAc
# Procedure, shortened: as §1
# [15] = molecular target: Gal(b1-4)GlcNAc(b1-3)Gal(b1-4)Glc
# Procedure, shortened: as §1
# [16] = molecular target: Gal(b1-4)GlcNAc(b1-3)Gal(b1-4)GlcNAc(b1-3)Gal(b1-4)GlcNAc(b1-2)Man(a1-3)[Gal(b1-4)GlcNAc(b1-3)Gal(b1-4)GlcNAc(b1-3)Gal(b1-4)GlcNAc(b1-2)Man(a1-6)]Man(b1-4)GlcNAc(b1-4)[Fuc(a1-6)]GlcNAc
# Procedure, shortened: as §1
# [17] = molecular target: Gal(b1-4)GlcNAc(b1-3)GalNAc
# Procedure, shortened: as §1
# [18] = molecular target: Gal(b1-4)GlcNAc(b1-6)Gal(b1-4)GlcNAc
# Procedure, shortened: as §1
# Gal(b1-6)Gal = molecular target: Gal(b1-6)Gal
# Procedure, shortened: as §1
# Gal4S(b1-4)GlcNAc = molecular target: Gal4S(b1-4)GlcNAc
# Procedure, shortened: as §1
# GalNAc(b1-3)GalNAc = molecular target: GalNAc(b1-3)GalNAc
# Procedure, shortened: as §1
# GlcA(b1-3)GlcNAc = molecular target: GlcA(b1-3)GlcNAc
# Procedure, shortened: as §1
# [19] = molecular target: GlcNAc(a1-4)Gal(b1-4)GlcNAc(b1-3)Gal(b1-4)[Fuc(a1-3)]GlcNAc(b1-3)Gal(b1-4)[Fuc(a1-3)]GlcNAc
# Procedure, shortened: as §1
# [20] = molecular target: GlcNAc(b1-3)Gal(b1-4)GlcNAc(b1-3)Gal(b1-4)GlcNAc(b1-2)Man(a1-3)[GlcNAc(b1-3)Gal(b1-4)GlcNAc(b1-3)Gal(b1-4)GlcNAc(b1-2)Man(a1-6)]Man(b1-4)GlcNAc(b1-4)GlcNAc
# Procedure, shortened: as §1
# [21] = molecular target: GlcNAc(b1-3)Gal(b1-4)GlcNAc(b1-3)Gal(b1-4)GlcNAc(b1-3)Gal(b1-4)GlcNAc(b1-3)Gal(b1-4)GlcNAc(b1-2)[GlcNAc(b1-3)Gal(b1-4)GlcNAc(b1-3)Gal(b1-4)GlcNAc(b1-3)Gal(b1-4)GlcNAc(b1-3)Gal(b1-4)GlcNAc(b1-6)]Man(a1-6)[GlcNAc(b1-3)Gal(b1-4)GlcNAc(b1-3)Gal(b1-4)GlcNAc(b1-3)Gal(b1-4)GlcNAc(b1-3)Gal(b1-4)GlcNAc(b1-2)Man(a1-3)]Man(b1-4)GlcNAc(b1-4)[Fuc(a1-6)]GlcNAc
# Procedure, shortened: as §1
# [22] = molecular target: GlcNAc(b1-3)[GlcNAc(b1-6)]Gal(b1-4)GlcNAc
# Procedure, shortened: as §1
# [23] = molecular target: GlcNAc(b1-4)GlcNAc(b1-4)GlcNAc
# Procedure, shortened: as §1
# [24] = molecular target: GlcNAc(b1-6)Gal(b1-4)GlcNAc
# Procedure, shortened: as §1
# Kdn(a2-3)Gal(b1-4)Glc = molecular target: Kdn(a2-3)Gal(b1-4)Glc
# Procedure, shortened: as §1
# [25] = molecular target: Man(a1-2)Man(a1-3)[Man(a1-2)Man(a1-6)]Man
# Procedure, shortened: as §1
# MurNAc(b1-4)GlcNAc = molecular target: MurNAc(b1-4)GlcNAc
# Procedure, shortened: as §1
# Neu5Ac(a2-3)Gal = molecular target: Neu5Ac(a2-3)Gal
# Procedure, shortened: as §1
# [26] = molecular target: Neu5Ac(a2-3)Gal(b1-3)GlcNAc(b1-4)Gal(b1-4)Glc
# Procedure, shortened: as §1
# [27] = molecular target: Neu5Ac(a2-3)Gal(b1-3)[Fuc(a1-4)]GlcNAc(b1-3)Gal(b1-4)[Fuc(a1-3)]GlcNAc
# Procedure, shortened: as §1
# [28] = molecular target: Neu5Ac(a2-3)Gal(b1-3)[Neu5Ac(a2-6)]GlcNAc(b1-3)[Fuc(a1-3)[Gal(b1-4)]GlcNAc(b1-6)]Gal(b1-4)Glc
# Procedure, shortened: as §1
# [29] = molecular target: Neu5Ac(a2-3)Gal(b1-3)]Neu5Ac(a2-3)Gal(b1-4)]GlcNAc
# Procedure, shortened: as §1
# [30] = molecular target: Neu5Ac(a2-3)Gal(b1-4)GlcNAc(b1-3)Gal(b1-4)GlcNAc(b1-6)[Gal(b1-3)]GalNAc
# Procedure, shortened: as §1
# [31] = molecular target: Neu5Ac(a2-3)Gal(b1-4)[Fuc(a1-3)]GlcNAc(b1-2)Man
# Procedure, shortened: as §1
# [32] = molecular target: Neu5Ac(a2-3)Gal(b1-4)[Fuc(a1-3)]GlcNAc(b1-3)Gal(b1-4)[Fuc(a1-3)]GlcNAc(b1-3)Gal(b1-4)[Fuc(a1-3)]GlcNAc
# Procedure, shortened: as §1
# [33] = molecular target: Neu5Ac(a2-3)Gal(b1-4)[Fuc(a1-3)]GlcNAc(b1-6)[Neu5Ac(a2-3)Gal(b1-3)]GalNAc
# Procedure, shortened: as §1
# [34] = molecular target: Neu5Ac(a2-6)Gal(b1-4)GlcNAc(b1-2)Man
# Procedure, shortened: as §1
# [35] = molecular target: Neu5Ac(a2-6)Gal(b1-4)GlcNAc(b1-3)Gal(b1-4)GlcNAc
# Procedure, shortened: as §1
# [36] = molecular target: Neu5Ac(a2-6)Gal(b1-4)GlcNAc(b1-3)Gal(b1-4)GlcNAc(b1-3)[Neu5Ac(a2-6)Gal(b1-4)GlcNAc(b1-3)Gal(b1-4)GlcNAc(b1-6)]GalNAc
# Procedure, shortened: as §1
# [37] = molecular target: Neu5Ac(a2-6)Gal(b1-4)GlcNAc(b1-3)Gal(b1-4)GlcNAc(b1-6)[Gal(b1-3)]GalNAc
# Procedure, shortened: as §1
# [38] = molecular target: Neu5Ac9Ac(a2-6)Gal(b1-4)GlcNAc
# Procedure, shortened: as §1
# [39] = molecular target: Neu5Gc(a2-8)Neu5Gc(a2-3)Gal(b1-4)GlcNAc(b1-3)Gal(b1-4)GlcNAc
# Procedure, shortened: as §1
binder,measurement,setting,value
B1,glycan array binding signal (z-score),[1],-0.136
same,glycan array binding signal (z-score),[2],1.54
same,glycan array binding signal (z-score),[3],-0.136
same,glycan array binding signal (z-score),[4],0.196
same,glycan array binding signal (z-score),[5],0.104
same,glycan array binding signal (z-score),[6],-0.078
same,glycan array binding signal (z-score),[7],-0.072
same,glycan array binding signal (z-score),[8],-0.023
same,glycan array binding signal (z-score),[9],0.699
same,glycan array binding signal (z-score),Gal(a1-3)GalNAc,-0.118
same,glycan array binding signal (z-score),Gal(a1-4)Gal(b1-4)GlcNAc,1.8
same,glycan array binding signal (z-score),[10],22.9
same,glycan array binding signal (z-score),[11],2.92
same,glycan array binding signal (z-score),Gal(b1-2)Gal,-0.01
same,glycan array binding signal (z-score),[12],1.3
same,glycan array binding signal (z-score),[13],0.915
same,glycan array binding signal (z-score),Gal(b1-4)Glc,-0.096
same,glycan array binding signal (z-score),[14],-0.169
same,glycan array binding signal (z-score),[15],1.67
same,glycan array binding signal (z-score),[16],0.05
same,glycan array binding signal (z-score),[17],-0.12
same,glycan array binding signal (z-score),[18],-0.156
same,glycan array binding signal (z-score),Gal(b1-6)Gal,-0.146
same,glycan array binding signal (z-score),Gal4S(b1-4)GlcNAc,-0.113
same,glycan array binding signal (z-score),GalNAc(b1-3)GalNAc,-0.19
same,glycan array binding signal (z-score),GlcA(b1-3)GlcNAc,1
same,glycan array binding signal (z-score),[19],-0.101
same,glycan array binding signal (z-score),[20],0.024
same,glycan array binding signal (z-score),[21],0.006
same,glycan array binding signal (z-score),[22],-0.228
same,glycan array binding signal (z-score),[23],-0.131
same,glycan array binding signal (z-score),[24],0.019
same,glycan array binding signal (z-score),Kdn(a2-3)Gal(b1-4)Glc,-0.136
same,glycan array binding signal (z-score),[25],-0.153
same,glycan array binding signal (z-score),MurNAc(b1-4)GlcNAc,4.16
same,glycan array binding signal (z-score),Neu5Ac(a2-3)Gal,-0.099
same,glycan array binding signal (z-score),[26],-0.075
same,glycan array binding signal (z-score),[27],0.865
same,glycan array binding signal (z-score),[28],-0.114
same,glycan array binding signal (z-score),[29],0.01
same,glycan array binding signal (z-score),[30],-0.139
same,glycan array binding signal (z-score),[31],-0.12
same,glycan array binding signal (z-score),[32],-0.119
same,glycan array binding signal (z-score),[33],-0.152
same,glycan array binding signal (z-score),[34],-0.134
same,glycan array binding signal (z-score),[35],-0.069
same,glycan array binding signal (z-score),[36],-0.014
same,glycan array binding signal (z-score),[37],-0.112
same,glycan array binding signal (z-score),[38],-0.133
same,glycan array binding signal (z-score),[39],-0.129

# Source: the supplement of paper PMC8728848
